Among all 320,000 compounds or so, about 1,100 (0.34%) were called active.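 How the source made its calls: active means GFP response vs DMSO above a set limit, about the screen mean plus 3 SD (cut at about 150% in these data); inconclusive means under 70 cell events counted for the yeast strain; inactive means the rest.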 The full list was thinned out, with actives kept by preference.
Assay: TOR pathway LAP4-GFP level changes – S. cerevisiae, multiplex flow cytometry, MLPCN library, primary screen (AID 2023)
Conditions: 3 h, at 10 µM, active compounds read high, median GFP as percent of DMSO wells

| SMILES | GFP response vs DMSO |
| --- | --- |
| COc1ccc(/C=C(\C#N)c2c[nH]c3ccccc23)cc1 | 97.2% (inactive) |
| CCn1c(=S)[nH]c2cc(S(=O)(=O)N3CCOCC3)ccc21 | 89.3% (inactive) |
| CCc1ccc2c(c1)C1(NN=C(c3ccccc3)S1)C(=O)N2 (configuration not stated) | 169% (active) |
| Oc1c(CN2CCN(c3ccc(F)cc3)CC2)cc(Cl)c2cccnc12 | 203% (active) |
| CCOC(=O)/C=c1\s/c(=C\c2ccc(C#N)cc2)c(=O)n1CC(=O)Nc1cccc(C)c1C | 96.9% (inactive) |
| COc1ccc(NC(=O)C2C3C=CC(C3)C2C(=O)NCc2ccccn2)c(OC)c1 (configuration not stated) | 92.5% (inactive) |
| Cc1cc(C)c(OCC(=O)N(Cc2cccs2)C2CCS(=O)(=O)C2)c(C)c1 (configuration not stated) | 98.7% (inactive) |
| O=C(/C=C/c1ccc(Cl)cc1Cl)c1cccnc1 | 99.4% (inactive) |
| CCOC(=O)N1CCN(S(=O)(=O)c2ccc(Br)cc2)CC1 | 108% (inactive) |
| Cc1noc(C)c1S(=O)(=O)N(C)Cc1ccccc1 | 91.9% (inactive) |
| CCc1noc(C)c1C(=O)Nc1nc2ccc(OC)cc2s1 | 152% (active) |
| Oc1ccc(Br)cc1/C=N/Nc1ccccn1 | 287% (active) |
| Cc1onc(NC(=O)c2ccc([N+](=O)[O-])o2)c1Br | 116% (inactive) |
| Cc1cccc(C)c1NC(=O)CN(C)C(=O)CCC(=O)c1ccccc1 | 104% (inactive) |
| CC(C)CC(=O)N1CCN(Cc2cccc(Cl)c2)CC1 | 102% (inactive) |
| CC(=O)Nc1ccc(S(=O)(=O)Nc2ccc(N3CCCCC3)cc2)cc1 | 105% (inactive) |
| COC(=O)C[n+]1cccc2ccccc21 | 212% (active) |
| Cc1ccc(S(=O)(=O)c2nnn3c2nc(N2CCN(c4ccccn4)CC2)c2ccccc23)cc1 | 104% (inactive) |
| S=C(NCc1ccco1)NCc1ccccc1Cl | 85.2% (inactive) |
| CN1CCCc2cc(C#N)c(=O)[nH]c21 | 105% (inactive) |
| COC(=O)Cc1cnc(NC(=O)CSc2nc(C(C)C)cc(=O)[nH]2)s1 | 114% (inactive) |
| COc1ccc2c(c1)O/C(=C\c1ccccc1O)C2=O | 108% (inactive) |
| N#C/C(=C\N1CCOCC1)S(=O)(=O)c1ccc(Cl)cc1 | 113% (inactive) |
| O=C(c1ccccc1)c1ccc(C(=O)N2CCN(c3ccccc3)CC2)cc1 | 78.1% (inactive) |
| CN(C)S(=O)(=O)c1cc(C(=O)Nc2ccn(C)n2)c(Cl)cc1Cl | 6410% [may fluoresce green] (active) |
| COC(=O)Nc1ccc(S(=O)(=O)N2CCN(CCN3C(=O)C4C5C=CC(C5)C4C3=O)CC2)cc1 (configuration not stated) | 95.9% (inactive) |
| Cc1ccc2cccc(S(=O)(=O)N3CCN(c4ccccc4F)CC3)c2n1 | 110% (inactive) |

Source: PubChem BioAssay AID2023 (NMMLSC, 2009)
